# Tests used:
# [1] = molecular target: Sphingosine kinase 1 (Homo sapiens) (UniProt Q9NYA1); conditions: at 1 µM;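 note: mean SPHK1 inhibition value reported from the GSK PKIS kinase panel screen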
# [2] = molecular target: T1, Sphingosine kinase 2 (Homo sapiens) (UniProt Q9NRA0); conditions: at 0.1 µM
# T1 sequence (whole entry): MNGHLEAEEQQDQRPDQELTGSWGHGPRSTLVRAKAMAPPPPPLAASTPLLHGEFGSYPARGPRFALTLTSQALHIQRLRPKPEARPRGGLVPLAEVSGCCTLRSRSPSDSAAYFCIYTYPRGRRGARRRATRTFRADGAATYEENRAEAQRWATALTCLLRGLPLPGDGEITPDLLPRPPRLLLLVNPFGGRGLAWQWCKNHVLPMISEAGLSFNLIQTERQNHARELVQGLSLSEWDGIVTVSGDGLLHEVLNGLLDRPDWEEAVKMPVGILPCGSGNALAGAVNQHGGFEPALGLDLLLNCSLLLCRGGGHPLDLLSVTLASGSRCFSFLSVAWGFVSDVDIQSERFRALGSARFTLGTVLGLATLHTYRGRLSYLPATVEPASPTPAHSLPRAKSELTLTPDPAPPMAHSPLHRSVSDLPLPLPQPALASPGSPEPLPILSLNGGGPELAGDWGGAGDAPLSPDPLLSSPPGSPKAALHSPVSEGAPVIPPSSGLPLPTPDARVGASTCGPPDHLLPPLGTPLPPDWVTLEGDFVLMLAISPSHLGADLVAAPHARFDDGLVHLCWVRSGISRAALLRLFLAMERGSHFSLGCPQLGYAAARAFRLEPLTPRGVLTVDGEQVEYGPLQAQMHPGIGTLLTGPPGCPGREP
# [3] = molecular target: T1, Sphingosine kinase 2 (Homo sapiens); conditions: at 1 µM
# [4] = molecular target: Casein kinase II subunit alpha (Homo sapiens) (UniProt P68400); conditions: at 0.1 µM
# Casein kinase II subunit alpha (Homo sapiens), sequence (P68400 whole entry, looked up): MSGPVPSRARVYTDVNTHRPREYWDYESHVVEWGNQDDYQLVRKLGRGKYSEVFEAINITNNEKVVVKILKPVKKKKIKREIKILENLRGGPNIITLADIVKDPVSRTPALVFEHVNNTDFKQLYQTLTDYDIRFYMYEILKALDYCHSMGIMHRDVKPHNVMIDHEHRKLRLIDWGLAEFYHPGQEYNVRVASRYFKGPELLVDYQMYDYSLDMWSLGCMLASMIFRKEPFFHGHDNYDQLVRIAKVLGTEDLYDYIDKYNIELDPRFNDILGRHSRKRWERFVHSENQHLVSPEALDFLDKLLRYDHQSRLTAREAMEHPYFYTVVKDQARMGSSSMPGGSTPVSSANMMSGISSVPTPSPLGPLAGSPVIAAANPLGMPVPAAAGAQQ
# [5] = molecular target: Casein kinase II subunit alpha (Homo sapiens) (UniProt P68400); conditions: at 1 µM
# [6] = molecular target: T2, Inhibitor of nuclear factor kappa-B kinase subunit alpha (Homo sapiens) (UniProt O15111); conditions: at 0.1 µM
# T2 sequence (whole entry): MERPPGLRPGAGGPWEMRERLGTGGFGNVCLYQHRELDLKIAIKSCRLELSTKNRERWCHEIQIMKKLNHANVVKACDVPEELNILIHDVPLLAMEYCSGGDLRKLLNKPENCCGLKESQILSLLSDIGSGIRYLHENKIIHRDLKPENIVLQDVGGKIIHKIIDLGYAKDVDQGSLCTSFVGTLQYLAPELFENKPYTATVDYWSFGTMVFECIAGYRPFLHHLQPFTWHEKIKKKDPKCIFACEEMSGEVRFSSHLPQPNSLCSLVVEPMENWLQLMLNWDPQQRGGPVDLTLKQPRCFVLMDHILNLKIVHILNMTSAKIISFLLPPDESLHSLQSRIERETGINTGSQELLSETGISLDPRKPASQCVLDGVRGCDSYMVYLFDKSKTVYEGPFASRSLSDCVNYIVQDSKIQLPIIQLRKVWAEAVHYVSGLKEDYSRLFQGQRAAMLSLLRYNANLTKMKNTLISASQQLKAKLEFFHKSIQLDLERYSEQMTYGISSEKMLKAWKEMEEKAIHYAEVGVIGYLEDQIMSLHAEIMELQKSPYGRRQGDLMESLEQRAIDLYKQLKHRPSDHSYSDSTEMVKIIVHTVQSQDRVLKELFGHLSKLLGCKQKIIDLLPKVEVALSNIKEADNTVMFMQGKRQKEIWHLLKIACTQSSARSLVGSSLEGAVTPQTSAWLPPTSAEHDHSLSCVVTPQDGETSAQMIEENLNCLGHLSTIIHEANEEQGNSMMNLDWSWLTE
# [7] = molecular target: T2, Inhibitor of nuclear factor kappa-B kinase subunit alpha (Homo sapiens); conditions: at 1 µM
# [8] = molecular target: T3, Inhibitor of nuclear factor kappa-B kinase subunit beta (Homo sapiens) (UniProt O14920); conditions: at 0.1 µM
# T3 sequence (whole entry): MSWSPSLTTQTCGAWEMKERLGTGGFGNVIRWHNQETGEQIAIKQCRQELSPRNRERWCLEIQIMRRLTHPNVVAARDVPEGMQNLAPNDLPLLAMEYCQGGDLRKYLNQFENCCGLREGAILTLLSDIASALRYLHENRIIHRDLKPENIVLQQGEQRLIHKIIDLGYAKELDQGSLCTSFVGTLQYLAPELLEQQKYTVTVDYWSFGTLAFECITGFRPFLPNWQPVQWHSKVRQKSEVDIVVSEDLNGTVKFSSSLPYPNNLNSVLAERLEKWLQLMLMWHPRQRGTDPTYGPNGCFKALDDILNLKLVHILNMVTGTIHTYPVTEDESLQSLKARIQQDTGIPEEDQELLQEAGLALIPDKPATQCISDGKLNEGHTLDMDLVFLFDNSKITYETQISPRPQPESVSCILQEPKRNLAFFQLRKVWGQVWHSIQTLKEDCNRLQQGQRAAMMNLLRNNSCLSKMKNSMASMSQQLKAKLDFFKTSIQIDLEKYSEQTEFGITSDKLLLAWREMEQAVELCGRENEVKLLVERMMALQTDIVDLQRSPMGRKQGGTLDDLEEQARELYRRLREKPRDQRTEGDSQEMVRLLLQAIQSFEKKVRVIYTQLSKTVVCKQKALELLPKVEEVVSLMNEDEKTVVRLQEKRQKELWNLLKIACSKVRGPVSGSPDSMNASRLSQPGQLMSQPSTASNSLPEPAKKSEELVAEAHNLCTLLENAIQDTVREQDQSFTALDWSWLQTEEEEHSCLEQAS
# [9] = molecular target: T3, Inhibitor of nuclear factor kappa-B kinase subunit beta (Homo sapiens); conditions: at 1 µM
# [10] = molecular target: T4, Inhibitor of nuclear factor kappa-B kinase subunit epsilon (Homo sapiens) (UniProt Q14164); conditions: at 0.1 µM
# T4 sequence (whole entry): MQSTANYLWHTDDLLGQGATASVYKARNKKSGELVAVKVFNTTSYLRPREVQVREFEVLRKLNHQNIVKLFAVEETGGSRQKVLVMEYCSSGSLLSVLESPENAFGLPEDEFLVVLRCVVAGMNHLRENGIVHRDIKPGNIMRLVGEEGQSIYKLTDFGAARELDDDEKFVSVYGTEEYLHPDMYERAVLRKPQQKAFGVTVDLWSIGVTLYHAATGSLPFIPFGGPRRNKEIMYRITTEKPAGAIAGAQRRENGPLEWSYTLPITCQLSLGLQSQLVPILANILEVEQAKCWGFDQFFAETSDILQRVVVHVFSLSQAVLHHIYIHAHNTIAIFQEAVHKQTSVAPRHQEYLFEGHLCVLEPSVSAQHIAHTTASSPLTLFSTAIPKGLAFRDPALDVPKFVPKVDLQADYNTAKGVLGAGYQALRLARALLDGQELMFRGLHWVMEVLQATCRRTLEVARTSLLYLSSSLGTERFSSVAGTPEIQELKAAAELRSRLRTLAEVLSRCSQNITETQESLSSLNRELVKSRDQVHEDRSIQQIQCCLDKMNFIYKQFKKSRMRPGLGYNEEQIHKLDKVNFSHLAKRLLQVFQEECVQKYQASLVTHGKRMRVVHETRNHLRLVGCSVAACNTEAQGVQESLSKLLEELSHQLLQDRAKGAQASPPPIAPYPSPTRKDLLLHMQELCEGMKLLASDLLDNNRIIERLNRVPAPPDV
# [11] = molecular target: T4, Inhibitor of nuclear factor kappa-B kinase subunit epsilon (Homo sapiens); conditions: at 1 µM
# [12] = molecular target: T5, Serine/threonine-protein kinase Nek1 (Homo sapiens) (UniProt Q96PY6); conditions: at 0.1 µM
# T5 sequence (whole entry): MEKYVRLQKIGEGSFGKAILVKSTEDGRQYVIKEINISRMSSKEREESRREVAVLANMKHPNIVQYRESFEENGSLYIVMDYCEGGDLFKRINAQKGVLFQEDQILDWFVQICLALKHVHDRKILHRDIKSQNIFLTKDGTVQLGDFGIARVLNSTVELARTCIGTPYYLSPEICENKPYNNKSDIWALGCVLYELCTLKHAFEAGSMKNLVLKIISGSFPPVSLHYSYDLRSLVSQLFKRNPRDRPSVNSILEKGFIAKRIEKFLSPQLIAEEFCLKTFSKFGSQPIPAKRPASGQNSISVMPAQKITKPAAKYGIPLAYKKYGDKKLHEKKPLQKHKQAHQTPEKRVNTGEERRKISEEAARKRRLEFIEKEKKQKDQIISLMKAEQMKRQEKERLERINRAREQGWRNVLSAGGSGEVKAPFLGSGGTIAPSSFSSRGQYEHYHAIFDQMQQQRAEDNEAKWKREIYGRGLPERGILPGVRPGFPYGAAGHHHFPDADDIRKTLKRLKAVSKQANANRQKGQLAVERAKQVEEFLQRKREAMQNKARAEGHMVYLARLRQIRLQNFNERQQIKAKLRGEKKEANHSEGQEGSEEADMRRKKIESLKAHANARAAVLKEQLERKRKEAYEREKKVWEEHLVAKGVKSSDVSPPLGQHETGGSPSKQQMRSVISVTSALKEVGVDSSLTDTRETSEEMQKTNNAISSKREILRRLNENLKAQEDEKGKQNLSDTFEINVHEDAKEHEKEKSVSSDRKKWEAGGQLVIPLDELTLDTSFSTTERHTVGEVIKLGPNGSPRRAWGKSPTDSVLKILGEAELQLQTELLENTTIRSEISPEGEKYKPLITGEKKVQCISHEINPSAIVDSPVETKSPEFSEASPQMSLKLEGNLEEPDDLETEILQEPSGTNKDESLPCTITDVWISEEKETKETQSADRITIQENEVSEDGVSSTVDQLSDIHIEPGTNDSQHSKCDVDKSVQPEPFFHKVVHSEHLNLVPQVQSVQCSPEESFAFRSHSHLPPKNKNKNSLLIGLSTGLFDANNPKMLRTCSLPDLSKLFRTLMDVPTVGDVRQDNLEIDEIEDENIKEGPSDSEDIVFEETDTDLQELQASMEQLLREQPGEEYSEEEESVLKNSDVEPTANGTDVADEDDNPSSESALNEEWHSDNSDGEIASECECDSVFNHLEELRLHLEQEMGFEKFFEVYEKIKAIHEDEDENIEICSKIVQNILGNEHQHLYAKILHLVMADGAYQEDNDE
# [13] = molecular target: T5, Serine/threonine-protein kinase Nek1 (Homo sapiens); conditions: at 1 µM
# [14] = molecular target: T6, Serine/threonine-protein kinase Nek2 (Homo sapiens) (UniProt P51955); conditions: at 0.1 µM
# T6 sequence (whole entry): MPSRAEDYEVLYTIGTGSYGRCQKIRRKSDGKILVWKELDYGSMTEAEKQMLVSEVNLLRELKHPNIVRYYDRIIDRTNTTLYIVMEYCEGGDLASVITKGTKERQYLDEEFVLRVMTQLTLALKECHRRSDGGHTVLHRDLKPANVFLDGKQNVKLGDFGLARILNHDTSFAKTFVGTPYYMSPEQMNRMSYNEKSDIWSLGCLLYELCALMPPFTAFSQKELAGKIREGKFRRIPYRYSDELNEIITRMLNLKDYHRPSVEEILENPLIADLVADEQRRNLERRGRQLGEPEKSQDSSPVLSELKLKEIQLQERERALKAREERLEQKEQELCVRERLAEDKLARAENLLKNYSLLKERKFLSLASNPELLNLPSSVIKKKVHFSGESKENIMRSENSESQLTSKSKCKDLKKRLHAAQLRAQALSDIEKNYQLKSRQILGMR
# [15] = molecular target: T6, Serine/threonine-protein kinase Nek2 (Homo sapiens); conditions: at 1 µM
# [16] = molecular target: Serine/threonine-protein kinase Nek6 (Homo sapiens) (UniProt Q9HC98); conditions: at 0.1 µM
# Serine/threonine-protein kinase Nek6 (Homo sapiens), sequence (Q9HC98 whole entry): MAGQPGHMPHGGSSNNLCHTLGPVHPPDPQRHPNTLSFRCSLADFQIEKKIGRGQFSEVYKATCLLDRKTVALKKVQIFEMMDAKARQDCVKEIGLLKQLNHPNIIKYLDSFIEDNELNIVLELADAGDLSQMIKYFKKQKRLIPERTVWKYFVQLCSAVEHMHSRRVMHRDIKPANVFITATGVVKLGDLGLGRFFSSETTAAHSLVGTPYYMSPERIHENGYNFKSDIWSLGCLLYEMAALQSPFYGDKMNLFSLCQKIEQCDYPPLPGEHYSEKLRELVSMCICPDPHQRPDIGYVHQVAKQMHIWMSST
# [17] = molecular target: Serine/threonine-protein kinase Nek6 (Homo sapiens) (UniProt Q9HC98); conditions: at 1 µM
# [18] = molecular target: Serine/threonine-protein kinase Nek7 (Homo sapiens) (UniProt Q8TDX7); conditions: at 0.1 µM
# Serine/threonine-protein kinase Nek7 (Homo sapiens), sequence (Q8TDX7 whole entry, looked up): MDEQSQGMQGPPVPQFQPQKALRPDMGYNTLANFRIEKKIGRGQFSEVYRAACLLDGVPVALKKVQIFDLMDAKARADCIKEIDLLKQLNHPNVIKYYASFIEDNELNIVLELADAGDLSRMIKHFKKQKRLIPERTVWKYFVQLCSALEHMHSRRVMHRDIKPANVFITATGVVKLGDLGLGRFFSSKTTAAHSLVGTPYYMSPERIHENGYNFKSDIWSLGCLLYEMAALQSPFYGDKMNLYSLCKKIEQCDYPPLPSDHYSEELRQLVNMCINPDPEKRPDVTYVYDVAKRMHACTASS
# [19] = molecular target: Serine/threonine-protein kinase Nek7 (Homo sapiens) (UniProt Q8TDX7); conditions: at 1 µM
# [20] = molecular target: T7, Serine/threonine-protein kinase Nek9 (Homo sapiens) (UniProt Q8TD19); conditions: at 0.1 µM;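 note: reported value is the mean percent inhibition of NEK9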
# T7 sequence (whole entry): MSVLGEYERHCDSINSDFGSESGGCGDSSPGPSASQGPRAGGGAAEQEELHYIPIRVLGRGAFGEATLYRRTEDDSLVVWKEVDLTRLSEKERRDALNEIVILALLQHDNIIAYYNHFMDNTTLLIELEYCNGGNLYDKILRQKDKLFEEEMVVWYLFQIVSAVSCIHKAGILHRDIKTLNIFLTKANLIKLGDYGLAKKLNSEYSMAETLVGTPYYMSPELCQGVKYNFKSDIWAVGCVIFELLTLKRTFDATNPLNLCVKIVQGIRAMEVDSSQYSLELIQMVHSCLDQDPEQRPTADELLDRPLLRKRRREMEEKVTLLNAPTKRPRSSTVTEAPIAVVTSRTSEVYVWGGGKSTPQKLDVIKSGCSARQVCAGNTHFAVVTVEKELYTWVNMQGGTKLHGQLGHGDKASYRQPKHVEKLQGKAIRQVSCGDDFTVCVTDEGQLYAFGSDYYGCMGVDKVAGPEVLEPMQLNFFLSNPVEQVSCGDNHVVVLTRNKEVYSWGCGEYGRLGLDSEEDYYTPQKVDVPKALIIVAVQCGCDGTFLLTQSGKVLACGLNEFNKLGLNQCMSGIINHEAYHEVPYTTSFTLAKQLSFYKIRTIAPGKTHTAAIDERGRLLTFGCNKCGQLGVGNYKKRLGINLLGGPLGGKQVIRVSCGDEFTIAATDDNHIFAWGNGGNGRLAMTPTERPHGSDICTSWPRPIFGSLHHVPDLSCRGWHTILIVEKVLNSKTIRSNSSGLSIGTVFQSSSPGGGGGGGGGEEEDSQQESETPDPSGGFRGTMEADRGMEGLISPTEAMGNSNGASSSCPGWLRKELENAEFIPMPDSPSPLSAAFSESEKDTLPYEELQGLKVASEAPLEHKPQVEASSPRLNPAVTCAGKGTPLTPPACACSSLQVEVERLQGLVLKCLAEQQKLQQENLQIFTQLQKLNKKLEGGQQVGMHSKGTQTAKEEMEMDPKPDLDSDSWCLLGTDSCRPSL
# Sphingosine kinase 1 (Homo sapiens), sequence (Q9NYA1 whole entry): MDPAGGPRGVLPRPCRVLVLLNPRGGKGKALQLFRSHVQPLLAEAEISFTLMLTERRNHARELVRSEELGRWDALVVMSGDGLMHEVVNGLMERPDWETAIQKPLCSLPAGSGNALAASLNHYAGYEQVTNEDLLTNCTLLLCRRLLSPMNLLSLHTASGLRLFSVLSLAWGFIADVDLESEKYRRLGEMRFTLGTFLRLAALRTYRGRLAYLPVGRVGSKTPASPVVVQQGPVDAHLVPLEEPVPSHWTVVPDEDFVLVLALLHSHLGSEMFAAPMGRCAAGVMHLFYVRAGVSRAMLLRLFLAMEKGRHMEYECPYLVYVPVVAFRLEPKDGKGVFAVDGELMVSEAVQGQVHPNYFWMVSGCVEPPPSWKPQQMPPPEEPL
smiles,measurement,setting,value
COc1cc(C)c(NC(=O)CN(C)C)cc1Nc1nc(Nc2cccc(F)c2C(N)=O)c2cc[nH]c2n1,inhibition,[1],-1.23%
same,inhibition,[2],-0.13%
same,inhibition,[3],-0.4%
same,inhibition,[4],7.08%
same,inhibition,[5],35.5%
same,inhibition,[6],0.92%
same,inhibition,[7],-6.41%
same,inhibition,[8],0.16%
same,inhibition,[9],-5.7%
same,inhibition,[10],1.27%
same,inhibition,[11],5.68%
same,inhibition,[12],1.77%
same,inhibition,[13],-0.24%
same,inhibition,[14],3.86%
same,inhibition,[15],3.95%
same,inhibition,[16],-0.84%
same,inhibition,[17],-0.26%
same,inhibition,[18],4.83%
same,inhibition,[19],9.65%
same,inhibition,[20],7.92%

# Source: ChEMBL document CHEMBL1961873, “Compounds: GSK PKIS; Assays: Nanosyn kinase panel” (2012)
